ELG1 DNA repair: blocks ELG1-dependent DNA repair in HEK293T cells | HEK293T ELG1-luciferase reporter, luminescence, 16 h; DNA damage induced by 5-fluorouridine | actives 2.3% (n = 330,000) | Potency, µM (series often up to 46.1 µM), most hits filed as inhibitors; further: nearly all actives have a fitted effect of over 55% in size
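Quantitative HTS, concentration-response format. 2,000 cells/well co-treated with 5-fluorouridine and compound, 16 hr in 5% CO2 at 37 °C; ONE-Glo luminescence read after 30 min.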
NPC1 prom act: activates the NPC1 promoter; Huh7 NPC1 promoter luciferase reporter, 24 h; Potency, µM (series often up to 9.22 µM), most hits filed as activators; actives 2.4% (n = 320,000); further: nearly all actives have a fitted effect of over 60% in size
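Huh7 reporter cells (NPC1 promoter driving luciferase) are dosed with compound for 24 h at 37 °C, 5% CO2; luciferase detection reagent is then added and luminescence measured after 10 min at ambient temperature.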
ELG1 genotoxic: induces genotoxicity in HEK293T cells with luciferase-tagged ELG1. Potency, µM (highest dose often 46 µM), most hits filed as activators. HEK293T ELG1-luciferase reporter, luminescence, 16 h. actives 1.3% (n = 330,000). AID 504466; further: nearly all actives have a fitted effect of over 60% in size
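ELG1-luciferase HEK293T cells, 2,000/well; compound pinned in; 16 hr, 37 °C, 5% CO2; ONE-Glo, 30 min RT; luminescence on CCD imager.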
SMN2 splice enh: increases expression of the SMN2 splice variant; HEK293 SMN2-luciferase splicing reporter, luminescence, 30-36 h; Potency, µM (doses to about 46.1 µM), most hits filed as activators; actives 2.8% (n = 210,000); AID 1458; further: nearly all actives have a fitted effect of over 55% in size
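qHTS luciferase splicing reporter: luminescence rises when SMN2 exon 7 is included in transfected HEK293 cells. Compound exposure lasted 30-36 h at 37C, with 4.5 mM final sodium butyrate as control, followed by a ONE-Glo read.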
FLuc counter: counter-screen for miR-21 project: firefly luciferase inhibitors or activators; P08659; purified FLuc, Km substrates, luminescence inhibition; Potency, µM (highest dose often 57.5 µM), usual class: inhibitors; actives 6.9% (n = 360,000); AID 588342; further: nearly all actives have a fitted effect of over 55% in size
Target sequence (P08659 whole entry, looked up): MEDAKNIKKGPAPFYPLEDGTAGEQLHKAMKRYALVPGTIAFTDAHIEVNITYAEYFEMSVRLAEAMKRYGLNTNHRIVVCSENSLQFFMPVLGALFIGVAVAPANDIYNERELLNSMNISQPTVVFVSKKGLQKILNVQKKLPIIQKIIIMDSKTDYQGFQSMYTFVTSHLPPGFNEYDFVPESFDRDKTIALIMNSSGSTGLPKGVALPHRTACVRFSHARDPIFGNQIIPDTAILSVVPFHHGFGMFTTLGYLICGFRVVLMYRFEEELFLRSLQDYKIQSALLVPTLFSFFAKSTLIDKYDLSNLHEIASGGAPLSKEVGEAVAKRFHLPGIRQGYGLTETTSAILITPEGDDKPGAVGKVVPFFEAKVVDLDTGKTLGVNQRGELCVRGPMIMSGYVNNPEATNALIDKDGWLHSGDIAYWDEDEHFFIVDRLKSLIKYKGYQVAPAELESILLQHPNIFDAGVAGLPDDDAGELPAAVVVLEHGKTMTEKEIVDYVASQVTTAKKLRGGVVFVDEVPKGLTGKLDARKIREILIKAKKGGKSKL
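Purified P. pyralis luciferase, 10 nM final, with Km-level 10 uM D-luciferin and 10 uM ATP in 50 mM Tris acetate pH 7.5, 10 mM Mg acetate, 0.01% Tween-20, 0.05% BSA; 6-point qHTS titration about 60 µM downward; luminescence read.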
Rab9 promoter act: activates the Rab9 promoter. Huh7 Rab9 promoter-luciferase reporter, luminescence, 24 h. Potency, µM (top dose mostly 9.22 µM), actives largely listed as activators. actives 2.8% (n = 320,000). AID 485297; further: nearly all actives have a fitted effect of over 60% in size
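Huh7 reporter line, Rab9 promoter upstream of luciferase. Compound exposure 24 h at 37 °C in reduced-serum medium with 10% FBS. Read-out: luminescence.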
A number is an active result; - = inactive; ? = inconclusive; . = no result given; [ ] = remark or other dose. Only some compounds are listed: those with a hit (about 9.3% of all), similar ones and a draw of the others. The call rests on the fitted dose curve; in most records, active means well fitted curve in the direction sought with a large enough effect; inconclusive means small, poorly fitted or top-dose-only effect, or another doubt; inactive means no such curve, though single readings can be large; an effect the other way counts as inactive or inconclusive.

SMILES	ELG1 DNA repair	NPC1 prom act	ELG1 genotoxic	SMN2 splice enh	FLuc counter	Rab9 promoter act
Cc1c(C(=O)NCc2cccnc2)oc2ccc(S(=O)(=O)N3CCC4(CC3)OCCO4)cc12	23µM	-	-	-	-	-
Cn1c(NC(=O)/C=C\c2ccccc2)cc(=O)n(C)c1=O	?	-	?	.	?	3.5µM
COc1ccc(/C(C)=N\O)cc1OC	-	-	-	.	-	-
COc1ccccc1NC(=O)c1ccccc1NC(=O)c1ccccc1C(=O)O	-	-	-	.	-	-
Cc1cc(C(=O)COC(=O)c2ccc(O)cc2)c(C)n1CC(F)(F)F	?	2.82µM	?	.	.	3.16µM
CCN(CC)C(=O)COc1ccc(-c2ccccc2)cc1	?	?	?	-	13.5µM	?
COc1cccc(C(=O)NC(=S)Nc2ccccc2N2CCCCC2)c1	-	-	-	.	-	-
COc1ccc(C2=NN(c3nc(-c4ccccc4)c(CC(=O)O)s3)C(c3ccco3)C2)cc1 (stereo not given)	-	-	-	-	-	-
CCOC(=O)N1CCC(NC(=O)Cn2ncc3c4ccccc4n(C)c3c2=O)CC1	?	-	-	-	19µM	-
Cc1cccc(-n2nnc(C(=O)NCc3ccccc3)c2N)c1	-	-	-	-	-	-
N#Cc1c(N)nc(SCC(=O)OCc2ccccc2)c(C#N)c1-c1ccco1	-	-	-	-	-	-
Cc1nn(C(=O)CCC(=O)NCc2ccccc2Cl)c2ccccc12	-	-	-	.	-	-
CCCN(CCC)CCNC(=O)CCC(=O)Nc1ccc2nc(N3CCOCC3)cc(C)c2c1	?	?	?	.	-	3.5µM
CC1CCC/C(=C\Nc2ccc3c(c2)OCO3)C1=O (stereo not given)	?	?	10µM	?	8.5µM	?
COc1cc(/C=N/NC(=O)c2ccc(-n3cccc3)cc2)ccc1O	?	-	-	-	21µM	-
Cn1c(COc2ccccc2)nnc1SCC(=O)Nc1ccc(N2CCOCC2)cc1	-	-	-	.	?	-
COc1cc(OC)cc(-c2nc(-c3ccc(Br)cc3)no2)c1	-	-	-	-	13µM	?
COc1ccc(/C=C/C(=O)NC2CC3CCC2C3)cc1 (stereo not given)	?	-	?	.	17µM	-
O=C(NC(=S)Nc1ccc(Cl)cn1)C12CC3CC(CC(C3)C1)C2	?	?	-	-	11µM	?
O=C(NC(=S)Nc1ccccc1Cl)c1ccco1	?	?	-	.	9.5µM	?
C/C=C\C(=O)N(CC)c1ccccc1C	.	.	.	-	.	.
Cc1ccc(-c2ccc(SCC(=O)NC3CCCCC3)nn2)cc1	?	?	-	.	2.7µM	-
COc1ccccc1C1CCN(C(=O)c2ccccc2)CC1	-	-	-	.	-	-
COC(=O)Nc1nn(-c2ccc(Cl)cc2)c(=O)c(C#N)c1C	-	-	-	.	-	-
COC(=O)c1ccc(CNC(=O)C2CCC(=O)N(CCCc3ccccc3)C2)cc1 (stereo not given)	-	-	-	.	-	-
SMILES	ELG1 DNA repair	NPC1 prom act	ELG1 genotoxic	SMN2 splice enh	FLuc counter	Rab9 promoter act
COCCn1c(=NC(C)=O)sc2cc([N+](=O)[O-])ccc21	-	-	-	-	-	-
CCOc1ccc(-c2ccc(SCC(=O)NC3CCCCC3)nn2)cc1	?	2µM	?	.	0.38µM	1.6µM
OCCNCc1cc(Br)ccc1OCc1ccc(Cl)cc1Cl	-	-	-	-	-	-
CCCCC12CN3CCN(CC(C3)/C1=N\NC(=O)Nc1ccccc1)C2	-	-	-	-	-	-
COc1ccccc1C(=O)N(C)c1nnc(-c2ccccc2)s1	?	3.5µM	-	.	19µM	?
CCC(CO)Nc1ncnc2c1cnn2-c1ccc(Cl)cc1 (stereo not given)	?	0.45µM	?	?	1.7µM	0.32µM
CCOc1ccc(NC(=O)Nc2ccc3c(c2)CCC3)cc1	-	-	-	.	-	-
Oc1ccc2ccccc2c1/C=N/Nc1nnc(-c2ncc[nH]2)c2ccccc12	?	-	-	-	3.4µM	-
CN(C)c1ccc(N=C/C=C2/N(C)c3ccccc3C2(C)C)cc1	?	-	-	-	15µM	-
COc1ccccc1C(=O)Nc1cc(C)c(OCC(=O)N2CCOCC2)c(C)c1	-	-	-	.	?	-
O=C(NCc1ccc2c(c1)OCO2)c1c(F)c(F)c(F)c(F)c1F	-	-	-	-	-[2.3 µM]	-
Cc1ccc(C(=O)Nc2ccc(-c3nc4ccccc4o3)cc2)cc1Cl	.	.	.	-	-	.
Cc1cccc(NC(=O)c2ccc([N+](=O)[O-])cc2Cl)n1	-	-	-	-	-	-
CCCCn1nc(C(=O)Nc2ccc(-n3cnnn3)cc2)c2ccccc2c1=O	7.3µM	-	-	.	-	-
Cc1ccc(C(=O)O/N=C/c2ccc(N(C)C)cc2)cc1	?	-	-	.	?	-
CC(=O)N1CCOc2ccc(S(=O)(=O)NCC3CCC(C(=O)Nc4ccc(C)cn4)CC3)cc21 (stereo not given)	5.2µM	-	-	.	-	-
CC(=O)Nc1ccc(C(=O)OCC(=O)N2CCC(Cc3ccccc3)CC2)cc1	6.5µM	-	-	.	-	-
COc1ccc(/C=C/C(=O)NC(=S)Nc2ccc(S(=O)(=O)Nc3cc(C)on3)cc2)cc1	-	-	-	.	15µM	-
CCOc1ccc(NC(=O)CCn2nc(C)c(S(=O)(=O)N3CCCCC3)c2C)cc1	-	-	-	.	-	-
CC(=O)N1c2ccc(S(=O)(=O)N3CCN(c4ccc(C)cc4C)CC3)cc2CC1C (stereo not given)	.	.	.	.	-	.
CCOc1ccc2ncc(S(=O)(=O)c3ccc(C)cc3)c(N3CCC4(CC3)OCCO4)c2c1	18µM	-	-	.	-	-
Cc1ccccc1NC(=O)c1ccc(F)c(S(=O)(=O)N2CCN(c3ccccn3)CC2)c1	23.1µM	-	-	-	-	-
CC(=O)/C=C/n1c(=S)oc2ccccc21	?	-	-	-[1.84 µM]	5.4µM	-
O=C(Nc1nc(-c2cccs2)cs1)c1ccc(Cl)cc1	-	-	?	-	11µM	-
O=c1/c(=C\c2ccc(F)cc2)sc2n1CCCN=2	?	?	?	?	13µM	?
CSc1ncccc1C(=O)NCc1ccc(C)cc1	-	-	-	-	-	-
CCn1c(C)[n+](Cc2ccccc2)c2ccc(C(=O)OC)cc21	-	-	-	-	-	-
O=C(NCCc1ccccn1)c1cc2ccccc2o1	?	3.5µM	?	.	?	?

Assay outcomes as filed in PubChem BioAssay.
